± gives the standard deviation of the averaged measurements.
Tests used:
Assay in all cases: cell viability (% of vehicle); higher = less cytotoxic
Conditions in all cases: 10 µM; 72 h
HCI01 = test system: HCI01 (cells of a triple-negative basal-like breast cancer xenograft)
HCI03 = test system: HCI03 (cells of an ER-positive luminal breast cancer xenograft)
HCI09 = test system: HCI09 (cells of a triple-negative luminal androgen receptor type breast cancer xenograft)
HCI11 = test system: HCI11 (cells of an ER-positive luminal breast cancer xenograft)
HCI13 = test system: HCI13 (cells of an ER-positive luminal breast cancer xenograft)
HCI16 = test system: HCI16 (cells of a triple-negative basal-like breast cancer xenograft)
UCD52 = test system: UCD52 (cells of a triple-negative basal-like breast cancer xenograft)
WHIM2 = test system: WHIM2 (cells of a triple-negative basal-like breast cancer xenograft)
WHIM30 = test system: WHIM30 (cells of a triple-negative basal-like breast cancer xenograft)
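Note: PDX cells carrying CMV promoter-driven luciferase, viability read as total photon flux per second by IVIS imaging following D-luciferin, vehicle control 0.1% DMSO.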

| SMILES | cell viability (HCI01) | cell viability (HCI03) | cell viability (HCI09) | cell viability (HCI11) | cell viability (HCI13) | cell viability (HCI16) | cell viability (UCD52) | cell viability (WHIM2) | cell viability (WHIM30) |
| --- | --- | --- | --- | --- | --- | --- | --- | --- | --- |
| NC(=O)C(CCC(F)(F)F)N(Cc1ccc(-c2ncon2)cc1F)S(=O)(=O)c1ccc(Cl)cc1 (stereo unspecified) | 96 ± 23 | 142 | 67.5 ± 2.2 | 75.5 | 102 ± 16 | 96.7 | 81.58 ± 0.81 | 107.6 ± 0.73 | 124 ± 13 |
| COc1cc(CNC(=O)CCCCC=CC(C)C)ccc1O [Capsaicin] | 105 ± 8.6 | 120 | 75.8 ± 1.6 | 90.6 | 101 ± 17 | 82.4 | 78.3 ± 5.6 | 90.1 ± 21 | 108 ± 12 |
| CN1CCCC[C@H]1CCN1c2ccccc2Sc2ccc(S(C)=O)cc21.O=S(=O)(O)c1ccccc1 (stereo partly specified) [Mesoridazine Besylate] | 115 ± 9.3 | 77.9 | 132 ± 60 | 98.2 | 122 ± 10 | 106 | 95.9 ± 8.8 | 85.8 ± 21 | 103 ± 7.5 |
| CC(C)n1c(C=CC(O)CC(O)CC(=O)O)c(-c2ccc(F)cc2)c2ccccc21 (stereo unspecified) [Fluvastatin] | 91.2 ± 13 | 130 | 65.7 ± 18 | 162 | 192 ± 10 | 109 | 59.3 ± 12 | 48.9 ± 2.5 | 139 ± 14 |
| CN1CCC(=C2c3ccccc3CCc3sccc32)CC1.O=C(O)CC(O)C(=O)O [Pizotifen Malate] | 100 ± 41 | 105 | 74.7 ± 3.8 | 97.9 | 167 ± 21 | 111 | 82.7 ± 2.5 | 68.9 ± 11 | 173.9 ± 0.85 |
| O=NN(CCCl)C(=O)NC1CCCCC1 [Lomustine] | 94.4 ± 38 | 115 | 93.2 ± 13 | 95.2 | 83.2 ± 8.6 | 146 | 80.2 ± 12 | 91.3 ± 13 | 125 ± 10 |
| NS(=O)(=O)Cc1noc2ccccc12 [Zonisamide] | 96.13 ± 0.4 | 136 | 90 ± 5 | 108 | 117 ± 18 | 99.1 | 130 ± 16 | 92.9 ± 7.1 | 129 ± 3.9 |
| Cn1c(=O)cc(N2CCCC(N)C2)n(Cc2ccccc2C#N)c1=O (stereo unspecified) [Alogliptin (SYR-322)] | 118 ± 5.8 | 112 | 89.5 ± 8.9 | 112 | 115 ± 26 | 113 | 108.86 ± 0.059 | 114 ± 9.2 | 117 ± 6.7 |
| CNC(=C[N+](=O)[O-])NCCSCc1ccc(CN(C)C)o1.Cl [Ranitidine] | 110 ± 5 | 125 | 112 ± 1.9 | 103 | 122 ± 6.4 | 122 | 89.9 ± 9.7 | 85.6 ± 2.9 | 113 ± 11 |
| CCc1cc(C(N)=S)ccn1 [Ethionamide] | 105 ± 11 | 111 | 100 ± 3.6 | 104 | 136 ± 15 | 100 | 82.3 ± 9.9 | 92.7 ± 8.7 | 98.5 ± 9.4 |
| CC12CCC(O)CC1=CCC1C2CCC2(C)C(n3cnc4ccccc43)=CCC12 (stereo unspecified) | 119 ± 15 | 58.2 | 54.3 ± 41 | 76.2 | 103 ± 7.5 | 96.3 | 83.2 ± 4.1 | 118 ± 18 | 93.6 ± 13 |
| Cc1cc(C)nc(NS(=O)(=O)c2ccc(N)cc2)n1 [Sulfamethazine] | 86 ± 14 | 88.9 | 101 ± 3.9 | 89.6 | 112 ± 6.1 | 114 | 91.9 ± 5.5 | 95.7 ± 21 | 132 ± 1.9 |
| CC(=O)OC1(C(C)=O)CCC2C3CCC4=CC(=O)CCC4=C3C(c3ccc(N(C)C)cc3)CC21C (stereo unspecified) [Ulipristal acetate] | 97.9 ± 26 | 116 | 82.5 ± 9 | 78.9 | 92.8 ± 17 | 117 | 93.4 ± 5.8 | 105 ± 2.1 | 111 ± 18 |
| CC(C)(C)N.CCCC(NC(C)C(=O)N1C(C(=O)O)CC2CCCCC21)C(=O)OCC (stereo unspecified) [Perindopril Erbumine] | 84.9 ± 13 | 101 | 95.1 ± 11 | 93.5 | 129 ± 5.6 | 108 | 72.44 ± 0.41 | 98.2 ± 1.5 | 114 ± 28 |
| CCNC1CC(N)C(OC2OC(CN)=CCC2N)C(O)C1OC1OCC(C)(O)C(NC)C1O.CCNC1CC(N)C(OC2OC(CN)=CCC2N)C(O)C1OC1OCC(C)(O)C(NC)C1O.O=S(=O)(O)O.O=S(=O)(O)O.O=S(=O)(O)O.O=S(=O)(O)O.O=S(=O)(O)O (stereo unspecified) [Netilmicin Sulfate] | 99.3 ± 34 | 125 | 125 ± 46 | 111 | 98.3 ± 2.5 | 138 | 120 ± 18 | 115.7 ± 1.1 | 138 ± 28 |
| O=C([O-])P(=O)([O-])[O-].[Na+].[Na+].[Na+] [Foscarnet Sodium] | 104 ± 20 | 96.7 | 98.1 ± 3.7 | 89.6 | 95.1 ± 6.7 | 133 | 86.4 ± 3 | 103 ± 11 | 126 ± 2.2 |
| CC1=C(C(=O)O)N2C(=O)C(NC(=O)C(N)c3ccccc3)C2SC1 (stereo unspecified) [Cephalexin] | 135 ± 38 | 122 | 86.6 ± 21 | 101 | 76.3 ± 2.8 | 113 | 114.8 ± 0.94 | 118 ± 12 | 111 ± 5.6 |
| CNCCC(Oc1ccccc1C)c1ccccc1.Cl (stereo unspecified) [Atomoxetine HCl] | 119 ± 8.9 | 145 | 111 ± 11 | 108 | 105 ± 3.7 | 130 | 85 ± 3.7 | 88.7 ± 17 | 180 ± 28 |
| Nc1ncnc2c1ncn2C1OC(CO)C(O)C1O (stereo unspecified) [Adenosine] | 99.7 ± 3.6 | 123 | 90.4 ± 15 | 96.9 | 66.2 ± 4.5 | 97.7 | 95.7 ± 3.5 | 121 ± 34 | 124 ± 16 |

Source: the supplement of paper PMC6992640
